SMILES strings stand for the structures. The whole screen tested about 2,200 compounds, of which about 1,300 (59%) were called active. No rule for the calls is given here. So high a share suggests a set chosen from earlier hits. Not all results are given here. Entries with a potency or affinity are not part of this list.

The nature of the test: THP-1 cell cytotoxicity, dose response, cytotoxicity control for Salmonella PhoP regulon inhibitors, S. typhimurium screen hits (AID 2253). The conditions noted are these: THP-1 viability, CellTiter-Glo luminescence, 72 h; series mostly up to 50 µM; viability: at the top concentration. Background: ATP-based viability assays read luminescence as a measure of living cells.
`O=C(NCC(=O)N(c1cccnc1)C(C(=O)NCc1ccco1)c1ccccc1)c1ccco1` (stereo not drawn): the viability (usually a read-out of living cells in per cent, often relative to untreated cells) is 96.2% (inactive). In the case of `COC(=O)c1ccccc1NC(=O)CS(=O)(=O)Cc1nc(-c2ccc(C)cc2)oc1C`, the “viability” value is 80.8% (inactive). For `COc1ccc(-c2nnn(CC(=O)N(Cc3ccco3)C(C(=O)NCC3CCCO3)c3ccco3)n2)cc1` (stereo not drawn), the “viability” value is 87% (inactive). To `CSCC[C@H](NC(=O)Nc1ccc(C)cc1)C(=O)O` belongs 97.3% (inactive); to `C=C(C)C1Cc2cc3ccc(=O)oc3cc2O1` (stereo not drawn), 80.7% [at 12.5 µM] (inactive); to `CCOC(=O)N1CCC(NC(=O)CCC(=O)c2ccccc2)CC1`, 94.4% (inactive). For the molecule `Cc1cccnc1NC(=O)CCCN1C(=O)c2ccccc2C1=O`, the “viability” value is 95.8% (inactive). To `COc1ccc(-c2nnc(SCCC(=O)O)n2-c2ccccc2)cc1` belongs 92.9% (inactive); to `Cc1cccc(C)c1NC(=O)CSc1nnc(NC(=O)CN2CCOCC2)s1`, 87.5% (inactive); to `CCCOc1ccc(C(=O)NC(=S)N2CCN(c3cc4c(cc3F)c(=O)c(C(=O)O)cn4CC)CC2)cc1`, 89% (inactive).

On to `Nc1nnc(Sc2ccc(Cl)cc2[N+](=O)[O-])s1`, for which the “viability” value was 103% (inactive). Next, `c1ccc2oc(SCc3cn4ccccc4n3)nc2c1`: 85.5% (inactive); `NC(=O)c1cnn(Cc2ccc(Cl)cc2)c1N`: 95.4% (inactive). Next, `CC(=O)Cn1cnc2sc(-c3ccccc3)cc2c1=O`: 95.9% (inactive). With `Nc1ccc(S(=O)(=O)Nc2ccc(Cl)nn2)cc1`, the “viability” value was 89.7% (inactive). Next, `Cc1nc2cc(NC(=O)N3CCN(c4ccccn4)CC3)ccc2o1`: 84.4% (inactive). Next, `Cc1ccc(C(=O)C2COC(=O)C2)cc1` (stereo not drawn): 98.3% (inactive); `Cc1cc2nn(-c3ccccc3)nc2cc1NC(=O)c1cccs1`: 95% (inactive). In the case of `COc1cccc(NC(=O)CNC(=O)c2cccs2)c1`, the “viability” value is 92.6% (inactive). Next, `O=S(=O)(c1ccc(S(=O)(=O)N2CCN(C/C=C/c3ccccc3)CC2)cc1)N1CCCC1`: 83.2% (inactive); `COCCNC(=O)CSCc1c(F)cccc1Cl`: 94.2% (inactive). To `Cc1nc2c(Cl)cccc2c2c1CC(CBr)O2` (stereo not drawn) belongs 83.2% (inactive); to `CN(C)CCNc1nc(-c2ccccc2)nnc1C(F)(F)F`, 98.1% (inactive); to `Cc1cccc(C=Nc2ccc3c(c2)oc2ccccc23)c1O`, 100% (inactive). To `CCNC(=S)NNC(=O)c1ccc(OC(F)F)cc1` belongs 84% [at 25 µM] (inactive); to `Nc1nc(C2CCCCC2)cs1`, 91.3% (inactive). On to `COc1ccc(C2=Nc3cccc4cccc(c34)N2)cc1`, for which the “viability” value is 107% (inactive). Next, `O=S(=O)(NC1=NCCCCC1)c1cccs1`: 96.8% (inactive). Next, `C=CCOc1ccc(CNc2nn[nH]n2)cc1`: 91.5% (inactive); `OCCN(Cc1ccccc1)Cc1ccc(Cl)cc1`: 86.6% (inactive); `CN(C)S(=O)(=O)Nc1ccc(C(=O)O)cc1`: 85.3% (inactive). Next, `CC1CC(C)CN(CCCNC(=O)C2CCC(=O)N2C2CCCC2)C1` (stereo not drawn): 98.3% (inactive).

Regarding `CCOCC(=O)Nc1ccc(F)c(F)c1`, the “viability” value is 94.5% (inactive). To `O=C(Cn1ncc2c(=O)oc3ccccc3c21)N1CCN(c2ccccn2)CC1` belongs 101% (inactive); to `Cc1ccccc1C(=O)N(C)Cc1ccccc1`, 93.6% (inactive). On to `CCOC(=O)c1ccc(N2CCN(c3ccc(F)cc3)CC2)c(NC(=O)Nc2cccc(OC)c2)c1`, for which the “viability” value is 94% (inactive). To `Cc1ccc2occ(/C=N/O)c(=O)c2c1` belongs 85% (inactive); to `O=C(O)C1CCCN1S(=O)(=O)c1ccc2[nH]c(=O)c(=O)[nH]c2c1` (stereo not drawn), 99.7% (inactive); to `O=C(CSc1nnc2n(C3CCCCC3)c(=O)c3ccccc3n12)OC1CCCCC1`, 92.5% (inactive). As to `Cc1ccc(S(=O)(=O)NC2=NCN(CCOC(=O)c3ccc([N+](=O)[O-])cc3)CN2)cc1`, the “viability” value was 103% (inactive). To `Cc1ccc(C(=O)NCC(=O)NCC(=O)OCC(=O)c2ccc([N+](=O)[O-])cc2)cc1` belongs 90.7% (inactive); to `N#Cc1c(N)nc(SCC(=O)NC2CCCCC2)c(C#N)c1-c1ccc(Cl)cc1`, 90.8% (inactive); to `Nc1ncncc1-c1ccc(Cl)cc1`, 86.4% (inactive). Next, `CCn1cc(C(=O)O)c(=O)c2cc(F)c(N3CCN(C(=S)NC(=O)c4cccc(C)c4)CC3)cc21`: 110% (inactive). With `CN1/C(=C/C=N/NC(=O)c2ccc([N+](=O)[O-])cc2)C(C)(C)c2ccccc21`, the “viability” value is 97.2% (inactive). To `COc1cc(C)ccc1OCCCOc1ccccc1Br` belongs 92.4% (inactive); to `O=C(COc1ccc(Br)cc1Cl)NC(=O)NCc1ccccc1`, 88.9% (inactive). To `Clc1ccc(OCCn2ccnc2)c(Br)c1` belongs 80.3% (inactive); to `Cc1cc(C)c(NC(=S)NC(=O)c2ccc(-c3ccccc3)cc2)c(C)c1`, 101% (inactive); to `CC(C)Oc1cccc(C(=O)NC(=S)Nc2ccccc2)c1`, 102% (inactive).

As for `Cn1cc(-c2nnnn2-c2cccc(C(F)(F)F)c2)c(C(F)(F)F)n1`, the “viability” value is 91.9% (inactive). Next, `Nc1cc(=O)[nH]c(=S)n1-c1cccc(C(F)(F)F)c1`: 92.3% (inactive); `Cc1ccc(/C=C/c2nnc(-c3ccc(C)cc3)o2)cc1`: 89.6% (inactive). Next, `COc1ccc(OC)c(NC(=O)c2ccccc2NS(=O)(=O)c2cccc3cccnc23)c1`: 86.2% (inactive); `O=C(CSc1ncn[nH]1)Nc1cccc2ccccc12`: 94.5% (inactive). Next, `COc1ccc(CCN2CC3=C(C2=O)C(c2ccccc2)NC(=O)N3C)cc1OC` (stereo not drawn): 94.7% (inactive).

Take `Cc1ccc(C(=O)COC(=O)CNS(=O)(=O)c2ccccc2)cc1[N+](=O)[O-]`: the “viability” value was 86.3% [at 12.5 µM] (inactive).

As to `O=C(Cc1ccc(Cl)cc1)NNS(=O)(=O)c1ccc([N+](=O)[O-])cc1`, the “viability” value was 106% (inactive). As for `O=C(N[C@H](CO)[C@H](O)c1ccc([N+](=O)[O-])cc1)C(Cl)Cl`, the “viability” value is 103% (inactive). To `COc1ccc2nc(-c3ccccc3)cc(OC)c2c1` belongs 86.2% (inactive); to `Cc1nc2ccccc2c(=O)n1/N=C/c1ccc(N(C)C)cc1`, 99.1% (inactive); to `Cc1ccc(-c2n[nH]c(=S)n2/N=C/c2cc3c(cc2[N+](=O)[O-])OCO3)cc1`, 80.4% (inactive). Take `CN(C)c1ccc(/C=N/c2cc(-c3ccccc3)nn2-c2ccccc2)cc1`: the “viability” value is 81.5% (inactive). To `CO[C@@]1(NC(=O)C2SC(=C(C(N)=O)C(=O)O)S2)C(=O)N2C(C(=O)O)=C(CSc3nnnn3C)CS[C@@H]21` (stereo partly drawn) belongs 87.5% (inactive); to `CCCn1nnc(NC(=O)c2ccc(Br)o2)n1`, 86% (inactive); to `FC(F)(F)c1cc(C(F)(F)F)c2ccc(Oc3ccccc3)nc2n1`, 101% (inactive). To `Cc1ccc(NS(=O)(=O)c2ccccc2)c2c1CC(C)(C)O2` belongs 83.2% (inactive); to `O=C1N=c2ccccc2=C1c1[nH]c(=S)[nH]c1O`, 105% (inactive); to `Cc1ccc(Nc2nc(N)nc(CC#N)n2)cc1`, 87% (inactive). Take `C=CCn1c(SCC(=O)Nc2nnc(CC)s2)nnc1-c1cccnc1`: the “viability” value was 95.3% (inactive). Next, `c1ccc(CSc2snnc2-c2ccccc2)cc1`: 83.8% [at 25 µM] (inactive); `O=C(c1cn(-c2ccccc2)nc1-c1cccnc1)N1CCCCC1`: 94.1% (inactive); `O=C(COC(=O)c1cn(-c2ccccc2)nc1-c1ccccc1)c1cccc([N+](=O)[O-])c1`: 102% (inactive).

The record behind these values is PubChem BioAssay AID2253 (Southern Research Specialized Biocontainment Screening …, 2010).
